Reference: ChEMBL document CHEMBL1961873, “Compounds: GSK PKIS; Assays: Nanosyn kinase panel” (2012)

Target: T1, Tyrosine-protein kinase JAK3 (Homo sapiens) (UniProt P52333)
T1 sequence (whole entry): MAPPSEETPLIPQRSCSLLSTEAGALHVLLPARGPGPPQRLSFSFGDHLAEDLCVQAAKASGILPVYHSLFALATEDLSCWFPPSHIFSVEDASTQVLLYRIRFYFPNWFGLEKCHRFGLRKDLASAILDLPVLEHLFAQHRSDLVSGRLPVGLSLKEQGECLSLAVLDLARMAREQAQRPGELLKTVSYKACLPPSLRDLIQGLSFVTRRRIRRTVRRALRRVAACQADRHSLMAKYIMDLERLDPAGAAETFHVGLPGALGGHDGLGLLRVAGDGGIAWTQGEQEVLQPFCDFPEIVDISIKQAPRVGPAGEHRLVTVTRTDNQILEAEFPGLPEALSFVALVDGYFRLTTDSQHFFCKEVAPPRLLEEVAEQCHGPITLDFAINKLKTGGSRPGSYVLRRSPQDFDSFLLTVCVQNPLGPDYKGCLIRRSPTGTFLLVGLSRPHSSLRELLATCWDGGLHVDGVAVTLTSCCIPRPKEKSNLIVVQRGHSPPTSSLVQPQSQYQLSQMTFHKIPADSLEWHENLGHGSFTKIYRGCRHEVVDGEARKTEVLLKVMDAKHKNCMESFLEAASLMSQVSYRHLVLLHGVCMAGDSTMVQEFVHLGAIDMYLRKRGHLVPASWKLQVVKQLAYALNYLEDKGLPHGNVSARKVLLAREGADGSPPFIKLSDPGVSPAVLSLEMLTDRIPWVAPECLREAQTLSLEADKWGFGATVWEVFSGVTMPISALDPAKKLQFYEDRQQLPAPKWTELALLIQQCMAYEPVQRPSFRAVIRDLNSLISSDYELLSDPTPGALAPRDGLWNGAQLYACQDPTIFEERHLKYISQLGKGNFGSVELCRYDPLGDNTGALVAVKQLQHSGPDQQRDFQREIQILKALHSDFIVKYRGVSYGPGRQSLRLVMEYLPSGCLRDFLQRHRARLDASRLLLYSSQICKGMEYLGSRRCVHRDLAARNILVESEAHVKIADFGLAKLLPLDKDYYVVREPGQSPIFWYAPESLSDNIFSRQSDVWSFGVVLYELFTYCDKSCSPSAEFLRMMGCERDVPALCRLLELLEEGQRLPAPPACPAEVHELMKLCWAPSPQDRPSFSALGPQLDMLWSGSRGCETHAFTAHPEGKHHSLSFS
Details: at 1 µM

Compound	inhibition [%]
N#Cc1c(NC(=O)c2cccc3ccccc23)sc2c1CCCC2	1.51
CCn1c(-c2nonc2N)nc2cncc(C(=O)N3CCNCC3)c21	-0.7
NS(=O)(=O)c1cccc(-c2ccc3c(NC(=O)C4CC4)n[nH]c3c2)c1	1.58
CC1=C(C(=O)Nc2ccc3[nH]ncc3c2)C(c2ccc3ccccc3c2)CC(=O)N1 (stereo unspecified)	30.9
Cc1nnc(-c2ccc(C)c(-c3ccc(C(=O)Nc4cccc(C#N)c4)cc3)c2)o1	1.29
Cc1nn(C)c2cc(N(C)c3ccnc(Nc4cccc(S(N)(=O)=O)c4)n3)ccc12	27.3
CS(=O)(=O)CCN(CC#N)Cc1ccc(-c2ccc3ncnc(Nc4ccc(OCc5cccc(F)c5)c(Cl)c4)c3c2)o1	-5.16
NC(=O)c1cccc(Nc2nccc(Nc3cccc4[nH]ncc34)n2)c1	25.2
COc1cc2ncn(-c3cc(OCc4ccccc4Cl)c(C(N)=O)s3)c2cc1OC	4.86
Cc1cccc(-c2n[nH]cc2-c2ccc3ncccc3n2)n1	3.06
CCn1c(-c2nonc2N)nc2ccncc21	2.73
COc1cc2ncn(-c3cc(OCc4ccccc4C(F)(F)F)c(C(N)=O)s3)c2cc1OC	-2.61
NCc1ccc(-c2nc(-c3ccc(Cl)c(O)c3)c(-c3ccncc3)[nH]2)cc1	1.41
CCN1CCC(CC(=O)Nc2n[nH]c3nc(-c4cccs4)c(Br)cc23)CC1	2.19
Nc1nc(-c2ccc3c(c2)C(=Cc2cc(Br)c(O)c(Br)c2)C(=O)N3)cs1	2.02
COc1ccc(-c2nn3ncccc3c2-c2ccnc(Nc3ccc(Cl)c(C(F)(F)F)c3)n2)cc1	-0.67
COc1ccc(COc2ccc(Cc3cnc(N)nc3N)cc2OC)cc1	3.61

Compound	inhibition [%]
[O-][S+]1CCN(Cc2ccc(-c3ccc4ncnc(Nc5ccc(OCc6ccccc6)c(F)c5)c4c3)o2)CC1	-0.11
CC(C)=Cc1cccc2c1/C(=N/Nc1ccc(S(N)(=O)=O)cc1)C(=O)N2	54.4
Nc1ncnc2occ(-c3ccc(NC(=O)Nc4cc(C(F)(F)F)cc(C(F)(F)F)c4)cc3)c12	0.78
COc1cc(C)c(NC(=O)CN(C)C)cc1Nc1nc(Nc2cccc(F)c2C(N)=O)c2cc[nH]c2n1	-1.63
COC(=O)Nc1nc2cc(Oc3ccc(NC(=O)Nc4cccc(C(=O)O)c4)cc3)ccc2[nH]1	0.66
CS(=O)(=O)Nc1ccc(N/C=C2\C(=O)Nc3ccccc32)cc1	8.16
CC(=O)Nc1cccc(C#Cc2cncnc2Nc2ccc(OCc3cccc(F)c3)c(Cl)c2)n1	2.66
CN(C)c1cc2c(Nc3ccc4nc(Cc5ccccc5)[nH]c4c3)ncnc2cn1	-1.24
COc1ccc(-c2ccncc2)cc1C(N)=O	0.37
O=C(Nc1n[nH]c2nc(-c3ccco3)c(Br)cc12)C1CC1	1.18
CS(=O)(=O)CCNCc1ccc(-c2ccc3ncnc(Nc4ccc(OCc5cccc(F)c5)c(C(F)(F)F)c4)c3c2)o1	-0.15
CCn1c(-c2nonc2N)nc2c(C#CC(C)(C)O)nc(CN3CCCC3)cc21	1.49
CCn1c(-c2nonc2N)nc2c(N3CCCC3)nccc21	2.23
CCc1cccc(NC(=O)Nc2ccc(Oc3ccc4nc(NC(=O)OC)[nH]c4c3)cc2)c1	1.13
O=C1Nc2ccc(C(=O)c3ccco3)cc2C1=Cc1cc(Cl)c(O)c(Cl)c1	66.9
CS(=O)(=O)CCNCc1nc(-c2ccc3ncnc(Nc4ccc(F)c(Cl)c4)c3c2)cs1	3.43
Fc1cccc(COc2ccc(Nc3ncnc4cc(-c5ccc[nH]5)sc34)cc2Cl)c1	-1.5

Target: Vascular endothelial growth factor receptor 2 (Homo sapiens) (UniProt P35968)
Details: at 0.1 µM

Chain of Vascular endothelial growth factor receptor 2 (Homo sapiens) (P35968 whole entry): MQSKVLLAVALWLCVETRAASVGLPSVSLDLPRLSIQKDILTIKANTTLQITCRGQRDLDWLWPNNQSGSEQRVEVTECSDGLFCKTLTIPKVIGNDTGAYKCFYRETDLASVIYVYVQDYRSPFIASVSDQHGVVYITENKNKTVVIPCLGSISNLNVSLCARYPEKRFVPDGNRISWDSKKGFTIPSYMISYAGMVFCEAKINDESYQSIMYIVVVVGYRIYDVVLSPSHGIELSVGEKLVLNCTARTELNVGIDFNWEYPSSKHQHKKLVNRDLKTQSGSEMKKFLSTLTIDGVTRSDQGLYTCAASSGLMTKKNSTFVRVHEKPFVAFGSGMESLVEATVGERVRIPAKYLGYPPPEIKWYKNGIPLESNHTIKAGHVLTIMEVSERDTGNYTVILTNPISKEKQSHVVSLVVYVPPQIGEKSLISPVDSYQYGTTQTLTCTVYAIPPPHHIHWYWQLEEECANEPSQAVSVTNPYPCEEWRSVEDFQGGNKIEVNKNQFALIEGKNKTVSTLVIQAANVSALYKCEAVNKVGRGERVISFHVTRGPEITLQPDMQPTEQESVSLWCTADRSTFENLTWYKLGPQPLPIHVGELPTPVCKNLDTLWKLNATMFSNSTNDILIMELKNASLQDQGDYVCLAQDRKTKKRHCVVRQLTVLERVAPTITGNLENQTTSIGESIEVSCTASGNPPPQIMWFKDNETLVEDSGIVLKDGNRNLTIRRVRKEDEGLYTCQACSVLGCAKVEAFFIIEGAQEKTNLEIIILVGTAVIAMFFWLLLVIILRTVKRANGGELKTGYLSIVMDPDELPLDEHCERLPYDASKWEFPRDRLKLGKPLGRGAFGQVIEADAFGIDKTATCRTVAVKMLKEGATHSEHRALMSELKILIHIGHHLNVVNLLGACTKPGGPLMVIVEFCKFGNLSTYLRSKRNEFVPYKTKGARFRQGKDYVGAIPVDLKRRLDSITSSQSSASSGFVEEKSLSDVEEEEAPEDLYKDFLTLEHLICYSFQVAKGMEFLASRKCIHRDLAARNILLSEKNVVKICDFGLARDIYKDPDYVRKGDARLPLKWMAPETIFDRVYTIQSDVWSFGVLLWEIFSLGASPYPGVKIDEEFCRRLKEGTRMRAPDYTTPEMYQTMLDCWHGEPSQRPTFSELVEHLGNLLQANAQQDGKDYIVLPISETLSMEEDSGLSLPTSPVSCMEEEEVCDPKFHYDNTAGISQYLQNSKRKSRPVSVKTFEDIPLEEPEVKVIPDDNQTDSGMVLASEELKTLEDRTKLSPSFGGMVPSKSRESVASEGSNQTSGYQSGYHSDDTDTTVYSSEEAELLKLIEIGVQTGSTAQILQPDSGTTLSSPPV

Compound	inhibition [%]
N#Cc1c(NC(=O)c2cccc3ccccc23)sc2c1CCCC2	6.33
CCn1c(-c2nonc2N)nc2cncc(C(=O)N3CCNCC3)c21	3.99
NS(=O)(=O)c1cccc(-c2ccc3c(NC(=O)C4CC4)n[nH]c3c2)c1	0.44
CC1=C(C(=O)Nc2ccc3[nH]ncc3c2)C(c2ccc3ccccc3c2)CC(=O)N1 (stereo unspecified)	5.3
Cc1nnc(-c2ccc(C)c(-c3ccc(C(=O)Nc4cccc(C#N)c4)cc3)c2)o1	3.3
Cc1nn(C)c2cc(N(C)c3ccnc(Nc4cccc(S(N)(=O)=O)c4)n3)ccc12	45.4
CS(=O)(=O)CCN(CC#N)Cc1ccc(-c2ccc3ncnc(Nc4ccc(OCc5cccc(F)c5)c(Cl)c4)c3c2)o1	4.09
NC(=O)c1cccc(Nc2nccc(Nc3cccc4[nH]ncc34)n2)c1	16.1
COc1cc2ncn(-c3cc(OCc4ccccc4Cl)c(C(N)=O)s3)c2cc1OC	12.2
Cc1cccc(-c2n[nH]cc2-c2ccc3ncccc3n2)n1	61.3
CCn1c(-c2nonc2N)nc2ccncc21	1.87
COc1cc2ncn(-c3cc(OCc4ccccc4C(F)(F)F)c(C(N)=O)s3)c2cc1OC	21.7
NCc1ccc(-c2nc(-c3ccc(Cl)c(O)c3)c(-c3ccncc3)[nH]2)cc1	69.2
CCN1CCC(CC(=O)Nc2n[nH]c3nc(-c4cccs4)c(Br)cc23)CC1	1.49
Nc1nc(-c2ccc3c(c2)C(=Cc2cc(Br)c(O)c(Br)c2)C(=O)N3)cs1	1.8
COc1ccc(-c2nn3ncccc3c2-c2ccnc(Nc3ccc(Cl)c(C(F)(F)F)c3)n2)cc1	1.69

Compound	inhibition [%]
COc1ccc(COc2ccc(Cc3cnc(N)nc3N)cc2OC)cc1	6.02
[O-][S+]1CCN(Cc2ccc(-c3ccc4ncnc(Nc5ccc(OCc6ccccc6)c(F)c5)c4c3)o2)CC1	2.98
CC(C)=Cc1cccc2c1/C(=N/Nc1ccc(S(N)(=O)=O)cc1)C(=O)N2	8.9
Nc1ncnc2occ(-c3ccc(NC(=O)Nc4cc(C(F)(F)F)cc(C(F)(F)F)c4)cc3)c12	46.7
COc1cc(C)c(NC(=O)CN(C)C)cc1Nc1nc(Nc2cccc(F)c2C(N)=O)c2cc[nH]c2n1	3.26
CS(=O)(=O)Nc1ccc(N/C=C2\C(=O)Nc3ccccc32)cc1	6.66
CC(=O)Nc1cccc(C#Cc2cncnc2Nc2ccc(OCc3cccc(F)c3)c(Cl)c2)n1	-2.26
CN(C)c1cc2c(Nc3ccc4nc(Cc5ccccc5)[nH]c4c3)ncnc2cn1	7.5
COc1ccc(-c2ccncc2)cc1C(N)=O	2.67
O=C(Nc1n[nH]c2nc(-c3ccco3)c(Br)cc12)C1CC1	5.71
CS(=O)(=O)CCNCc1ccc(-c2ccc3ncnc(Nc4ccc(OCc5cccc(F)c5)c(C(F)(F)F)c4)c3c2)o1	3.99
CCn1c(-c2nonc2N)nc2c(C#CC(C)(C)O)nc(CN3CCCC3)cc21	5.26
CCn1c(-c2nonc2N)nc2c(N3CCCC3)nccc21	1.32
O=C1Nc2ccc(C(=O)c3ccco3)cc2C1=Cc1cc(Cl)c(O)c(Cl)c1	6.41
CS(=O)(=O)CCNCc1nc(-c2ccc3ncnc(Nc4ccc(F)c(Cl)c4)c3c2)cs1	9.85
Fc1cccc(COc2ccc(Nc3ncnc4cc(-c5ccc[nH]5)sc34)cc2Cl)c1	6.01
